Experimental data: PubChem BioAssay (NCI)
This is part of a sample that, as a whole, favours compounds with a hit. Of some 79,000 tested, about 15% had one in any assay. The source made the active and inactive calls. No stated cut-off is given here; in the data, active means growth inhibition above about 70%; inactive means the rest.

Legend:
[1] = NCI Yeast Anticancer Drug Screen. Data for the rad52 strain (AID 147);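 further: 0% = growth of vehicle-treated control cultures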; conditions: S. cerevisiae rad52 mutant growth inhibition, hits give high values
How it was run: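 Read-out: growth inhibition versus vehicle-treated controls. Cells were a DNA repair-deficient yeast strain treated with compounds.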

[2] = NCI Yeast Anticancer Drug Screen. Data for the wt1 strain (AID 149);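 further: 0% = growth of vehicle-treated wt1 cultures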; conditions: S. cerevisiae wt1 strain (SPY 50644) growth inhibition, hits give high values
How it was run: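 Growth inhibition read against vehicle controls after compound exposure of the wt1 yeast strain.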

[3] = NCI Yeast Anticancer Drug Screen. Data for the rad50EPP+ strain (AID 151);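 further: 0% = growth of vehicle-treated control cultures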; conditions: S. cerevisiae rad50 mutant strain, hits give high values
How it was run: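 Growth inhibition read against vehicle controls in rad50EPP+ yeast, a strain altered in DNA damage repair, after compound exposure.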

[4] = NCI Yeast Anticancer Drug Screen. Data for the mgt1 strain (AID 153); conditions: S. cerevisiae mgt1 mutant growth inhibition, hits give high values
How it was run: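 mgt1 yeast grown with test compound; read-out is growth inhibition versus vehicle-treated cultures.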

[5] = NCI Yeast Anticancer Drug Screen. Data for the rad50 strain (AID 155);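 further: 0% = growth of vehicle-only cultures of the same strain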; conditions: S. cerevisiae rad50 strain growth inhibition, hits give high values
How it was run: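 Readout: growth inhibition relative to vehicle-treated cultures. Compound exposure was carried out in a genetically defined yeast strain deficient in DNA damage repair.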

[6] = NCI Yeast Anticancer Drug Screen. Data for the rad14 strain (AID 159);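 further: 0% = growth of vehicle-treated control cultures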; conditions: S. cerevisiae rad14 strain growth inhibition, hits give high values
How it was run: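 Growth inhibition vs vehicle controls; genetically altered yeast strain (DNA damage repair defect) treated with test compounds.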

[7] = NCI Yeast Anticancer Drug Screen. Data for the sgs1 mgt1 strain (AID 161);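 further: 0% = growth of cultures given vehicle only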; conditions: S. cerevisiae sgs1 mgt1 strain, hits give high values
How it was run: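 Mutant yeast exposed to compound; growth scored against vehicle-only wells.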

[8] = NCI Yeast Anticancer Drug Screen. Data for the CLN2oe strain (AID 163);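 further: 0% = growth of vehicle-only control cultures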; conditions: S. cerevisiae CLN2oe strain, hits give high values
How it was run: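 Read-out: yeast growth inhibition, expressed relative to vehicle-only controls. The strain bears an engineered cell-cycle alteration.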

[9] = NCI Yeast Anticancer Drug Screen. Data for the cln2 rad14 strain (AID 165);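 further: 0% = growth equal to vehicle treated cultures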; conditions: S. cerevisiae cln2 rad14 strain, hits give high values
How it was run: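 cln2 rad14 yeast strain; compound exposure; growth inhibition read vs vehicle controls.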

[10] = NCI Yeast Anticancer Drug Screen. Data for the bub3 strain (AID 167); conditions: S. cerevisiae bub3 mutant strain, hits give high values
How it was run: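 Readout: yeast growth inhibition, expressed relative to vehicle-only wells. The test organism is a mutant strain from a panel with lesions in DNA repair or checkpoint genes.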

[11] = NCI Yeast Anticancer Drug Screen. Data for the wt2 strain (AID 169);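 further: 0% = growth of vehicle-treated yeast cultures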; conditions: S. cerevisiae wt2 strain growth inhibition, hits give high values
How it was run: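 Read-out: growth inhibition versus vehicle-treated control cultures after compound exposure of the yeast strain.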

[12] = NCI Yeast Anticancer Drug Screen. Data for the mlh1 strain (AID 171);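 further: 0% = growth of vehicle-treated control cultures of the same strain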; conditions: S. cerevisiae mlh1 strain growth inhibition, hits give high values
How it was run: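 Read-out: growth inhibition versus vehicle controls. Strain: engineered yeast with a defined DNA repair or cell cycle defect, compound-treated.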

[13] = NCI Yeast Anticancer Drug Screen. Data for the sgs1 strain (AID 173);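 further: 0% = growth of vehicle-only control cultures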; conditions: S. cerevisiae sgs1 mutant, hits give high values
How it was run: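 Read-out: yeast growth inhibition relative to vehicle controls, following compound exposure of a strain with a defined DNA repair/cell cycle alteration.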

[14] = NCI Yeast Anticancer Drug Screen. Data for the mlh1 rad18 strain (AID 175); conditions: S. cerevisiae mlh1 rad18 strain growth inhibition, hits give high values
How it was run: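 Yeast w/ defined DNA-repair lesions; compound exposure; growth vs vehicle controls → % inhibition.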

[15] = NCI Yeast Anticancer Drug Screen. Data for the rad18 strain (AID 177); conditions: S. cerevisiae rad18 mutant growth inhibition, hits give high values
How it was run: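 Readout: growth inhibition vs vehicle controls. Cells: genetically altered yeast strain, DNA repair defect.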

[16] = NCI Yeast Anticancer Drug Screen. Data for the mec2-1 strain (AID 157); conditions: S. cerevisiae mec2-1 strain, hits give high values
How it was run: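 Yeast mec2-1 mutant treated with compound. Readout: growth inhibition vs vehicle controls.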

[17] = at 5.0 µM (retest, dose inferred, filed as 0.5)
[18] = at 50.0 µM (retest, dose inferred, filed as 5.0)

Measured: growth inhibition

CC(C)c1ccccc1NC(=O)/C(Cl)=C(\Cl)C(=O)O
inactive: [1]; at 1.2 µM 0% | [1]; at 3.7 µM 1% | [1]; at 11.0 µM 0% | [1]; at 33.0 µM 5% | [2]; at 1.2 µM -1% | [2]; at 3.7 µM -1% | [2]; at 11.0 µM -1% | [2]; at 33.0 µM 1% | [2]; at 100.0 µM 59% | [3]; at 1.2 µM 2% | [3]; at 3.7 µM 4% | [3]; at 11.0 µM 7% | [3]; at 33.0 µM 21% | [4]; at 1.2 µM 1% | [4]; at 3.7 µM 3% | [4]; at 11.0 µM 5% | [4]; at 33.0 µM 8% | [5]; at 1.2 µM 0% | [5]; at 3.7 µM 0% | [5]; [17] 0% | [5]; at 11.0 µM -2% | [5]; at 33.0 µM 11% | [5]; at 50.0 µM 30.1% | [6]; at 1.2 µM 2% | [6]; at 3.7 µM 2% | [6]; at 11.0 µM 4% | [6]; at 33.0 µM 6% | [7]; [17] -12% | [7]; [18] 16% | [7]; at 50.0 µM 2.4% | [8]; at 1.2 µM 1% | [8]; at 3.7 µM 6% | [8]; at 11.0 µM 5% | [8]; at 33.0 µM 2% | [9]; [17] 13% | [9]; [18] 63% | [9]; at 50.0 µM 51.6% | [10]; at 1.2 µM 0% | [10]; at 3.7 µM 1% | [10]; [17] 9% | [10]; at 11.0 µM 5% | [10]; at 33.0 µM 7% | [10]; at 50.0 µM 8.1% | [11]; at 1.2 µM 1% | [11]; at 3.7 µM 0% | [11]; at 11.0 µM 0% | [11]; at 33.0 µM 4% | [12]; at 1.2 µM -1% | [12]; at 3.7 µM 1% | [12]; at 11.0 µM 2% | [12]; at 33.0 µM 4% | [12]; at 100.0 µM 66% | [13]; at 1.2 µM 2% | [13]; at 3.7 µM 4% | [13]; at 11.0 µM 5% | [13]; at 33.0 µM 12% | [14]; [17] 21% | [14]; [18] 28% | [14]; at 50.0 µM 11.9% | [15]; at 1.2 µM 0% | [15]; at 3.7 µM 0% | [15]; at 11.0 µM 1% | [15]; at 33.0 µM 8%
active: [1]; at 100.0 µM 99% | [3]; at 100.0 µM 99% | [4]; at 100.0 µM 94% | [5]; [18] 82% | [5]; at 100.0 µM 98% | [6]; at 100.0 µM 93% | [8]; at 100.0 µM 82% | [10]; [18] 77% | [10]; at 100.0 µM 97% | [11]; at 100.0 µM 88% | [13]; at 100.0 µM 96% | [15]; at 100.0 µM 98%

CN(C)c1nc2sc3c(c2c(=O)o1)CCCC3
inactive: [1]; at 1.2 µM 2% | [1]; at 3.7 µM 5% | [1]; at 11.0 µM 6% | [1]; at 33.0 µM 26% | [1]; at 100.0 µM 36% | [2]; at 1.2 µM -5% | [2]; at 3.7 µM -4% | [2]; at 11.0 µM -4% | [2]; at 33.0 µM 8% | [2]; at 100.0 µM 32% | [3]; at 1.2 µM 13% | [3]; at 3.7 µM 14% | [3]; at 11.0 µM 21% | [3]; at 33.0 µM 23% | [3]; at 100.0 µM 22% | [4]; at 1.2 µM -5% | [4]; at 3.7 µM -7% | [4]; at 11.0 µM 0% | [4]; at 33.0 µM 16% | [4]; at 100.0 µM 31% | [5]; at 1.2 µM 3% | [5]; at 3.7 µM 6% | [5]; [17] -4% | [5]; at 11.0 µM -13% | [5]; at 33.0 µM 29% | [5]; [18] 43% | [5]; at 50.0 µM 68.9% | [5]; at 100.0 µM 45% | [16]; at 1.2 µM 1% | [16]; at 3.7 µM -1% | [16]; [17] -4% | [16]; at 11.0 µM 0% | [16]; at 33.0 µM 26% | [16]; [18] 29% | [16]; at 50.0 µM 27.9% | [16]; at 100.0 µM 39% | [7]; [17] -7% | [7]; [18] 19% | [7]; at 50.0 µM 54.3% | [8]; at 1.2 µM 1% | [8]; at 3.7 µM -1% | [8]; at 11.0 µM -2% | [8]; at 33.0 µM 26% | [8]; at 100.0 µM 40% | [9]; [17] 26% | [9]; [18] 13% | [9]; at 50.0 µM -6.65% | [10]; at 1.2 µM 27% | [10]; at 3.7 µM 39% | [10]; [17] 39% | [10]; at 11.0 µM 44% | [10]; at 33.0 µM 55% | [10]; at 100.0 µM 69% | [11]; at 1.2 µM -1% | [11]; at 3.7 µM 0% | [11]; at 11.0 µM 1% | [11]; at 33.0 µM 26% | [11]; at 100.0 µM 35%
active: [10]; [18] 92% | [10]; at 50.0 µM 75.2%
